Data: PubChem BioAssay (NCI)
The panel holds about 79,000 compounds, 15% with a hit somewhere; the sample as a whole holds those more often. The source made the active and inactive calls. Rule as the data show it: active = growth inhibition above about 70%; inactive = the rest.

Legend:
[1] = NCI Yeast Anticancer Drug Screen. Data for the rad52 strain (AID 147);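 also: 0% = growth of vehicle-treated control cultures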; conditions: S. cerevisiae rad52 mutant growth inhibition, hits give high values
Outline: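 DNA repair-defective yeast; compound exposure; growth scored against vehicle controls.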

[2] = NCI Yeast Anticancer Drug Screen. Data for the wt1 strain (AID 149);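 also: 0% = growth of vehicle-treated wt1 cultures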; conditions: S. cerevisiae wt1 strain (SPY 50644) growth inhibition, hits give high values
Outline: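 wt1 strain grown with compound or vehicle; inhibition taken from the growth difference.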

[3] = NCI Yeast Anticancer Drug Screen. Data for the rad50EPP+ strain (AID 151);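 also: 0% = growth of vehicle-treated control cultures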; conditions: S. cerevisiae rad50 mutant strain, hits give high values
Outline: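 rad50EPP+ yeast treated with test compounds. Readout: growth vs vehicle control.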

[4] = NCI Yeast Anticancer Drug Screen. Data for the mgt1 strain (AID 153); conditions: S. cerevisiae mgt1 mutant growth inhibition, hits give high values
Outline: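 Growth inhibition relative to vehicle controls was scored for the mgt1 yeast strain after compound exposure.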

[5] = NCI Yeast Anticancer Drug Screen. Data for the rad50 strain (AID 155);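 also: 0% = growth of vehicle-only cultures of the same strain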; conditions: S. cerevisiae rad50 strain growth inhibition, hits give high values
Outline: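 DNA repair mutant yeast, compound exposure, growth read-out; inhibition is taken relative to vehicle.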

[6] = NCI Yeast Anticancer Drug Screen. Data for the mec2-1 strain (AID 157); conditions: S. cerevisiae mec2-1 strain, hits give high values
Outline: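 Growth inhibition is read against vehicle-treated controls after compound exposure of the mec2-1 yeast strain, which is defective in DNA damage repair or cell cycle control.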

[7] = NCI Yeast Anticancer Drug Screen. Data for the rad14 strain (AID 159);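 also: 0% = growth of vehicle-treated control cultures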; conditions: S. cerevisiae rad14 strain growth inhibition, hits give high values
Outline: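 DNA repair-defective yeast, compound-exposed; % growth inhibition derived by comparison with vehicle-treated controls.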

[8] = NCI Yeast Anticancer Drug Screen. Data for the sgs1 mgt1 strain (AID 161);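 also: 0% = growth of cultures given vehicle only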; conditions: S. cerevisiae sgs1 mgt1 strain, hits give high values
Outline: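 This yeast growth screen uses a strain with defined DNA-repair lesions; compound-treated growth is compared with vehicle-treated growth.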

[9] = NCI Yeast Anticancer Drug Screen. Data for the CLN2oe strain (AID 163);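 also: 0% = growth of vehicle-only control cultures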; conditions: S. cerevisiae CLN2oe strain, hits give high values
Outline: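 Compound-treated yeast; growth vs vehicle ctrl = % inhibition. Genetically altered strain (cell-cycle control).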

[10] = NCI Yeast Anticancer Drug Screen. Data for the cln2 rad14 strain (AID 165);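 also: 0% = growth equal to vehicle treated cultures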; conditions: S. cerevisiae cln2 rad14 strain, hits give high values
Outline: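 Growth inhibition, relative to vehicle-treated controls, is the read-out. The test organism is a yeast strain with defined genetic alterations, cln2 rad14.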

[11] = NCI Yeast Anticancer Drug Screen. Data for the bub3 strain (AID 167); conditions: S. cerevisiae bub3 mutant strain, hits give high values
Outline: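 In this screen, a yeast mutant lacking normal mitotic checkpoint function is challenged with compound. Relative growth versus vehicle gives the inhibition value.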

[12] = NCI Yeast Anticancer Drug Screen. Data for the wt2 strain (AID 169);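 also: 0% = growth of vehicle-treated yeast cultures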; conditions: S. cerevisiae wt2 strain growth inhibition, hits give high values
Outline: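 Compound exposure of yeast; growth compared with vehicle controls; inhibition reported.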

[13] = NCI Yeast Anticancer Drug Screen. Data for the mlh1 rad18 strain (AID 175); conditions: S. cerevisiae mlh1 rad18 strain growth inhibition, hits give high values
Outline: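 Cells of a genetically altered yeast strain, deficient in DNA damage repair, were treated with compound. Their growth was then compared with that of vehicle-treated cultures to give inhibition.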

[14] = NCI Yeast Anticancer Drug Screen. Data for the rad18 strain (AID 177); conditions: S. cerevisiae rad18 mutant growth inhibition, hits give high values
Outline: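 Compounds are applied to a repair-deficient yeast strain, and growth is compared with that of vehicle-treated cultures to give percent inhibition.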

[15] = NCI Yeast Anticancer Drug Screen. Data for the mlh1 strain (AID 171);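 also: 0% = growth of vehicle-treated control cultures of the same strain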; conditions: S. cerevisiae mlh1 strain growth inhibition, hits give high values
Outline: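 Compounds are applied to a genetically altered yeast strain, and its growth is compared with that of vehicle-treated cultures to give percent inhibition.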

[16] = NCI Yeast Anticancer Drug Screen. Data for the sgs1 strain (AID 173);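 also: 0% = growth of vehicle-only control cultures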; conditions: S. cerevisiae sgs1 mutant, hits give high values
Outline: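 Compounds applied to genetically altered yeast; growth compared with vehicle-treated cultures to give % inhibition.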

[17] = at 5.0 µM (retest, dose inferred, filed as 0.5)
[18] = at 50.0 µM (retest, dose inferred, filed as 5.0)

Measured: growth inhibition

O=Cc1ccc2c(c1)C(=O)c1ccccc1C2=O
inactive: [1]; at 1.2 µM 4% | [1]; at 3.7 µM 11% | [1]; at 11.0 µM 33% | [2]; at 1.2 µM 1% | [2]; at 3.7 µM -1% | [2]; at 11.0 µM 7% | [2]; at 33.0 µM 18% | [2]; at 100.0 µM 31% | [3]; at 1.2 µM 0% | [3]; at 3.7 µM 5% | [3]; at 11.0 µM 33% | [4]; at 1.2 µM 0% | [4]; at 3.7 µM 9% | [4]; at 11.0 µM 9% | [4]; at 33.0 µM 33% | [4]; at 100.0 µM 55% | [5]; at 1.2 µM 2% | [5]; at 3.7 µM 16% | [5]; [17] -11% | [5]; at 11.0 µM 44% | [5]; [18] 57% | [6]; at 1.2 µM 0% | [6]; at 3.7 µM 7% | [6]; [17] 6% | [6]; at 11.0 µM 12% | [6]; at 33.0 µM 21% | [6]; [18] 21% | [6]; at 50.0 µM 30.8% | [6]; at 100.0 µM 34% | [7]; at 1.2 µM 0% | [7]; at 3.7 µM -3% | [7]; at 11.0 µM 10% | [7]; at 33.0 µM 23% | [7]; at 100.0 µM 37% | [8]; [17] 5% | [8]; [18] 8% | [8]; at 50.0 µM 39.5% | [9]; at 1.2 µM -3% | [9]; at 3.7 µM -1% | [9]; at 11.0 µM 13% | [9]; at 33.0 µM 25% | [9]; at 100.0 µM 22% | [10]; [17] -21% | [10]; [18] 16% | [10]; at 50.0 µM 35.9% | [11]; at 1.2 µM -1% | [11]; at 3.7 µM -7% | [11]; [17] -3% | [11]; at 11.0 µM 8% | [11]; at 33.0 µM 9% | [11]; [18] 8% | [11]; at 50.0 µM 36.6% | [11]; at 100.0 µM 7% | [12]; at 1.2 µM 0% | [12]; at 3.7 µM 4% | [12]; at 11.0 µM 14% | [12]; at 33.0 µM 32% | [12]; at 100.0 µM 51% | [13]; [17] 10% | [13]; [18] 61% | [13]; at 50.0 µM 67.8% | [14]; at 1.2 µM -1% | [14]; at 3.7 µM 0% | [14]; at 11.0 µM 14% | [14]; at 33.0 µM 61%
active: [1]; at 33.0 µM 79% | [1]; at 100.0 µM 92% | [3]; at 33.0 µM 73% | [3]; at 100.0 µM 83% | [5]; at 33.0 µM 80% | [5]; at 50.0 µM 77.6% | [5]; at 100.0 µM 91% | [14]; at 100.0 µM 81%

Nc1ccc2c(c1)C(=O)c1ccc(F)cc1-2
inactive: [1]; at 1.2 µM 13% | [1]; at 3.7 µM 24% | [1]; at 11.0 µM 43% | [1]; at 33.0 µM 47% | [1]; at 100.0 µM 53% | [2]; at 1.2 µM 1% | [2]; at 3.7 µM 2% | [2]; at 11.0 µM 9% | [2]; at 33.0 µM 14% | [2]; at 100.0 µM 16% | [3]; at 1.2 µM 13% | [3]; at 3.7 µM 28% | [3]; at 11.0 µM 46% | [3]; at 33.0 µM 59% | [3]; at 100.0 µM 60% | [4]; at 1.2 µM 2% | [4]; at 3.7 µM 9% | [4]; at 11.0 µM 15% | [4]; at 33.0 µM 24% | [4]; at 100.0 µM 19% | [5]; at 1.2 µM 16% | [5]; at 3.7 µM 36% | [5]; [17] 5% | [5]; at 11.0 µM 55% | [5]; at 33.0 µM 61% | [5]; at 100.0 µM 51% | [6]; at 1.2 µM 4% | [6]; at 3.7 µM 10% | [6]; [17] -2% | [6]; at 11.0 µM 11% | [6]; at 33.0 µM 13% | [6]; [18] 30% | [6]; at 50.0 µM 19.6% | [6]; at 100.0 µM 22% | [7]; at 1.2 µM 6% | [7]; at 3.7 µM 13% | [7]; at 11.0 µM 15% | [7]; at 33.0 µM 18% | [7]; at 100.0 µM 22% | [8]; [17] -6% | [8]; [18] 32% | [8]; at 50.0 µM 9.55% | [9]; at 1.2 µM 5% | [9]; at 3.7 µM 7% | [9]; at 11.0 µM 11% | [9]; at 33.0 µM 20% | [9]; at 100.0 µM 16% | [10]; [17] 5% | [10]; [18] 8% | [10]; at 50.0 µM 5.25% | [11]; at 1.2 µM 2% | [11]; at 3.7 µM 6% | [11]; [17] -13% | [11]; at 11.0 µM 12% | [11]; at 33.0 µM 12% | [11]; [18] 35% | [11]; at 50.0 µM 20% | [11]; at 100.0 µM 20% | [15]; at 1.2 µM 3% | [15]; at 3.7 µM 13% | [15]; at 11.0 µM 14% | [15]; at 33.0 µM 13% | [15]; at 100.0 µM 22% | [16]; at 1.2 µM -4% | [16]; at 3.7 µM -4% | [16]; at 11.0 µM 0% | [16]; at 33.0 µM 2% | [16]; at 100.0 µM 4% | [13]; [17] 15% | [13]; at 50.0 µM 33.2% | [14]; at 1.2 µM 0% | [14]; at 3.7 µM 6% | [14]; at 11.0 µM 26% | [14]; at 33.0 µM 35% | [14]; at 100.0 µM 14%
active: [5]; [18] 71% | [5]; at 50.0 µM 81.4% | [13]; [18] 78%
